# Rows were chosen to be rich in hits. Some 9.3% of all compounds tested hit in one or more screens of this group.
# Vaccinia mCherry: inhibitors of vaccinia virus infection (mCherry reporter signal); Vaccinia virus mCherry reporter infection, fluorescence; Potency, µM (titrated, usually from 36.5 µM), for inactives: top-dose activity change, negative = inhibition, usual class: inhibitors; hit rate 0.63% among 310,000; AID 720579; calls by dose curve; tested in A549 cells; further: potency means the concentration at half of the fitted maximal effect; nearly all actives have a fitted effect of over 35% in size
# HCV inhibitor: HCV inhibition; Huh7.5.1 HCVcc-Cre infection, luciferase reporter, 44 h; Potency, µM (titrated, usually from 41.8 µM), inactives show at the highest dose activity change, negative = inhibition, actives largely listed as inhibitors; hit rate 3.4% among 340,000; AID 651820; further: potency means the concentration at half of the fitted maximal effect
#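 Cells seeded at 1,000/well and cultured 4 h, then compounds added followed by HCVcc-Cre virus (~0.5 moi). After 44 h further culture, luciferase substrate was added, plates held 15 min at room temperature, and luminescence read for 15 sec.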
# Sm TGR block: inhibitors of Schistosoma mansoni thioredoxin glutathione reductase | Q962Y6 | purified TGR, DTNB reduction, TNB absorbance 405 nm | Potency, µM (series often up to 114 µM), for the others: at the top dose activity change, negative = inhibition, most hits filed as inhibitors | hit rate 3% among 360,000 | AID 485364; further: potency means the concentration at half of the fitted maximal effect; nearly all actives have a fitted effect of over 60% in size
#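 TGR 20 nM + NADPH 100 uM (dispensed conc.), cpd preinc 15 min RT; start with NADPH (500 uM addition) then DTNB (15 mM addition). Kinetic TNB absorbance, 405 nm filter. Four-parameter Hill fit across titration.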
# FMDV antiviral: antivirals against foot and mouth disease virus | Potency, µM (titrated, usually from 57.9 µM), without a hit: at the top dose activity change, negative = inhibition, usual class: inhibitors | FMDV antiviral cell-based qHTS | hit rate 1.2% among 410,000 | AID 1159524; calls by dose curve; tested in HEK293T cells; further: read-out not given here; potency means the concentration at half of the fitted maximal effect; nearly all actives have a fitted effect of over 45% in size
# HCMV antiviral: human cytomegalovirus inhibition. HFF cells, HCMV-luciferase reporter, 72 h; stronger effect = lower value. activity change, negative = inhibition, % at 57.5 µM. hit rate 4.5% among 410,000; in the data active means activity change below about -60%; inconclusive means no clear call, values can overlap the other calls; inactive means above about -39%
#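 Inhibition of viral replication was scored as loss of reporter luminescence in HFFs infected with HCMV-luciferase (MOI 1 PFU/cell) for 72 h; compounds tested at 2 doses, normalized to buffer and Salinomycin controls.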
# Vaccinia Venus: vaccinia inhibition (Venus reporter). Vaccinia virus Venus reporter expression, fluorescence. Potency, µM (doses to about 36.5 µM), for inactives: at the top dose activity change, negative = inhibition, hits mostly inhibitors. hit rate 0.46% among 330,000. AID 720580; calls by dose curve; tested in A549 cells; further: potency means the concentration at half of the fitted maximal effect; nearly all actives have a fitted effect of over 30% in size
# * hit, by the source's call; i = inactive; u = inconclusive; x = no result shown; [ ] = dose if it differs, or a comment. Unless noted, the call rests on the fitted dose curve; in most records, active means well fitted curve in the direction sought with a large enough effect; inconclusive means small, poorly fitted or top-dose-only effect, or another doubt; inactive means no such curve, though single readings can be large; an effect the other way counts as inactive or inconclusive. On the % scale 0 is the no-effect control and ±100 the full control effect.
SMILES,Vaccinia mCherry,HCV inhibitor,Sm TGR block,FMDV antiviral,HCMV antiviral,Vaccinia Venus
CCN1C(=O)CC(Sc2ccccc2C(=O)O)C1=O (centres undefined),x,8%,u,-6%,-17,x
O=C(OCCNc1nc(-c2ccccc2)nc2ccccc12)c1cccnc1,x,u,x,-22%,5,x
O=C1CCc2cc(Br)ccc2O1,i,38%,x,-6%,u,-10%
CCOc1ccc(CCNC(=O)C2CCN(Cc3nc(-c4ccccc4C)oc3C)CC2)cc1OCC,u,x,0%,u,11,u
COC(=O)c1ccccc1SC1CC(=O)N(c2ccccc2)C1=O (centres undefined),0%,-4%,50µM*,0%,-9,10%
CCOC(=O)COc1cccc2c(=O)n(CC(=O)N3CCC(C)CC3)ccc12,-14%,18%,4%,0%,-35,-14%
CCOC(=O)c1cnc2c(F)ccc(F)c2c1Sc1ccccc1,i,6%,16µM*,-24%,27,-5%
NC(=O)c1ccc(NC(=O)CN2C(=O)NC3(CCCCCCC3)C2=O)cc1,0%,7%,x,-3%,25,7%
CC(NC(=O)Nc1ccc([N+](=O)[O-])cc1)C(c1ccccc1)N1CCOCC1 (centres undefined),-12%,-5%,28µM*,-10%,4,-10%
Nc1c(C(=O)NCCN2CCOCC2)c2nc3ccccc3nc2n1-c1ccccc1,-13%,u,-29%,-24%,-69*,0%
COc1cccc(C2/C(=C(\O)c3c(C)nc4c(C)cccn34)C(=O)C(=O)N2CCCN(C)C)c1OC (centres undefined),x,x,0%,x,x,x
Cc1ccc(C(=O)N2CCCCC2)cc1NC(=O)c1nsc2ccccc12,-7%,x,2%,-19%,11,-9%
COc1ccc(/C(N)=N/OC(=O)c2ccc(OC)c([N+](=O)[O-])c2)cc1OC,3%,35µM*,25%,0%,-21,-5%
CCN(CC(=O)NCc1ccc(Cl)cc1)C(=O)c1cnc(Cl)c(Cl)c1,i,-25%,-7%,3%,-63*,-8%
CCc1nnc(NC(=O)CSc2nnc(-c3cccnc3)n2CC)s1,-16%,5%,6%,-9%,-14,-10%
O=C(NCCO)C(=O)NCC(c1ccc2c(c1)OCO2)N1CCOCC1 (centres undefined),-3%,x,-2%,-13%,24,-3%
Cc1cccc(C)c1OCC(=O)NCC1(N2CCOCC2)CCCCC1,-23%,x,-4%,-9%,39,-25%
CCCc1nc(SCC(=O)N2CCc3ccccc32)c2c(C)c(C)sc2n1,x,x,6%,x,x,x
O=C(NNc1c(Cl)cccc1Cl)c1sccc1Cl,-7%,12%,12%,4%,-75*,-20%
CCCc1c(C(=O)N/N=C/C(C)=C/c2ccccc2)nnn1-c1nonc1N,x,-20%,3%,-7%,-17,x
O=C1NC(=O)C(=Cc2ccco2)C(=O)N1,-7%,-12%,x,-4%,2,15%
O=C(Nc1cccc(O)c1)c1ccccc1,x,-11%,-3%,38%,19,x
COC(=O)CC/C(C)=N\Nc1ccc([N+](=O)[O-])cc1[N+](=O)[O-],x,-16%,41%,-20%,-103*,x
O=C(CSc1nc2sc3c(c2c(=O)n1-c1ccccc1)CCCC3)NCc1ccco1,u,1%,-11%,0%,-93*,u
COC(=O)c1ccccc1NC(=S)N(Cc1ccc2c(c1)OCO2)Cc1cc2ccc(OC)cc2[nH]c1=O,-27%,u,-15%,-24%,-63*,-27%
SMILES,Vaccinia mCherry,HCV inhibitor,Sm TGR block,FMDV antiviral,HCMV antiviral,Vaccinia Venus
CCN(CC)c1nn2c(=O)c(C(=O)NCCc3ccc(C)cc3)cnc2s1,-8%,x,-13%,u,-64*,-13%
CCOC(=O)c1c(Nc2ccc(O)cc2)nnc(-c2ccccc2)c1-c1ccccc1,-11%,x,45µM*,0%,-38,-5%
COc1ccccc1N1C(=O)CC(N(O)c2ccccc2)C1=O (centres undefined),i,9%,40µM*,-3%,39,-4%
O=C1NC(=S)N(c2ccc(F)cc2)C(=O)/C1=C\c1ccoc1,3%,2%,32µM*,-8%,x,28%
CN(C)CCN(Cc1ccc(Cl)cc1)c1ccccn1,0%,u,-7%,0%,-62*,-14%
CC(=O)Nc1ccc(C(=O)CN2CCN(c3ccccc3)CC2)cc1,u,-15%,14µM*,0%,0,10%
NS(=O)(=O)c1cccc(NS(=O)(=O)c2ccc(/C=C/C(=O)O)cc2)c1,-1%,28%,25µM*,-8%,-8,-10%
Cc1cc(Nc2ccccc2)nn1C(=O)c1ccc(Br)cc1,x,14µM*,0%,-11%,u,-27%
COc1ccc(NC(=O)N(C)[C@H]2C[C@H]3c4[nH]c5ccc(-c6ccc(OC)cc6)cc5c4CCN3C(=O)[C@H]2[C@H](C)O)cc1,-27%,x,x,-23%,-68*,u
Cc1ccccc1C1C(C#N)=C2NC(=O)c3c(sc4c3CCCCC4)N2C2=C1C(=O)CC(C)(C)C2 (centres undefined),x,x,0%,x,x,x
Cc1ccc(/C=C/C(=O)OCC(=O)NCc2cccs2)o1,-29%,-11%,x,22%,-14,15%
NS(=O)(=O)c1ccc(CCNC(=O)Nc2ccc(Cl)c(Cl)c2)cc1,x,u,-12%,25µM*,u,x
O=C(CC1C[C@H](C(=O)N2CCOCC2)[C@@]2(CCC3CCCC3)c3[nH]c4ccccc4c3CCN2C1=O)NCc1cccc(C(F)(F)F)c1 (some centres undefined),10µM*,-16%[8.37 µM],x,-34%,-17,10µM*
COc1ccc2[nH]c3c(c2c1)CCC/C3=N\N,u,u,45µM*,6%,3,-13%
Cc1ccc(/C=C/C(=O)Nc2ccc(S(N)(=O)=O)cc2)o1,-7%,u,7.9µM*,-11%,25,10%

# Bioassay records as filed in PubChem.
